24 compounds from PubChem BioAssay can be followed below.

For orientation: remaining activity means the signal under treatment as a percentage of the control signal. For orientation: AC50 means the concentration at which the activity in the assay is half-maximal.

Assay [1] in a line: EMT-state selective cytotoxicity in co-culture – imaging, PC-3E GFP, TEM4-18 mCherry, primary screen (AID 1345086).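 For all read-outs here: cells exposed to compound for 72 h before imaging.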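 For red/green cell ratio (normalised): normalised mesenchymal count divided by normalised epithelial count so high means epithelial killing.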 As to conditions: PC-3E GFP / TEM4-18 mCherry co-culture, imaging cell counts, at 1 µM; for red/green cell ratio (normalised): actives lie on both sides, counts scaled to control wells, 1 = unselective.
Assay [2] has as its system Aerobactin synthetase IucA (Klebsiella pneumoniae). Briefly: inhibition of K. pneumoniae IucA enzyme – biochemical, Tocris library, absorbance (AID 1345561; call rule not given here;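 note: 100% = enzyme without compound and 0% = no enzyme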). The settings on record: purified IucA enzyme assay, absorbance (OD) read-out; stronger effect = lower value;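 tested at 8 µM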.
Assay [3] in a line: viability loss in pontine glioma line – cell-based, SU-DIPG-XVII, MIPE5.0, CellTiter-Glo, qHTS, dose response (AID 1347060; cut-off not given, nearly all actives have AC50 up to about 26 µM;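 for AC50: cells exposed to compound for 48 hours before viability readout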). The settings on record: CellTiter-Glo ATP luminescence. (ATP-based viability assays read luminescence as a measure of living cells.)
A short description of assay [4]: viability loss in pontine glioma line – cell-based, SU-DIPG-XIII, MIPE4.0, CellTiter-Glo, qHTS, dose response (AID 1347061; cut-off not given, nearly all actives have AC50 up to about 37 µM;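 note: cells exposed to compound for 48 hours before readout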). As to conditions: CellTiter-Glo ATP luminescence.
The nature of assay [5]: viability loss in pontine glioma line – cell-based, SU-DIPG-IV, MIPE4.0, CellTiter-Glo, qHTS, dose response (AID 1347063; cut-off not given, nearly all actives have AC50 up to about 30 µM;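 note: compound exposure lasted 48 hours before the viability readout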). As to conditions: CellTiter-Glo ATP luminescence.
Assay [6] in a line: viability loss in pontine glioma line – cell-based, JHH-DIPG-1, MIPE4.0, CellTiter-Glo, qHTS, dose response (AID 1347062; cut-off not given, nearly all actives have AC50 up to about 27 µM;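 for AC50: cells exposed to compound for two days before readout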). The settings on record: JHH-DIPG-1 viability, CellTiter-Glo ATP luminescence.
Assay [7] in a line: viability loss in pontine glioma line – cell-based, SU-DIPG-XIII, MIPE5.0, CellTiter-Glo, qHTS, dose response (AID 1347064; cut-off not given, nearly all actives have AC50 up to about 23 µM;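 for AC50: cells exposed to compound for 48 hours before the viability read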). The settings on record: CellTiter-Glo ATP luminescence.
The mark [8] stands for this setting: measured here: epithelial PC-3E GFP cell survival.
The mark [9] stands for this setting: measured here: mesenchymal TEM4-18 mCherry cell survival.

Where “and” joins values, the source holds several entries; their conditions need not be identical. Equal entries are not always repeated. Records with an inconclusive call do not appear. Calls of active or inactive are those of the source.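 Rule for the calls, unless noted: active = compounds killing one labelled cell type while sparing the other, by normalised counts and ratio limits, not self-fluorescent; inactive = the rest.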

As for `C[C@](N)(Cc1ccc(O)c(O)c1)C(=O)O`, the red/green cell ratio (normalised) in assay [1] is 1.05 (inactive). The normalised cell number in assay [1] (setting [8]) was determined as 0.98; in assay [1] (setting [9]), 1.03. Besides, the remaining activity in assay [2] was 110% (inactive). Further, the compound was called inactive in assay [3], in assay [4] and in assay [5].

In the case of `C/C=C(/C(=C/C)c1ccc(O)cc1)c1ccc(O)cc1`, the red/green cell ratio (normalised) in assay [1] was 1.38 (inactive). Further, the normalised cell number in assay [1] (setting [8]) came out at 1.12; in assay [1] (setting [9]), 1.55. For the same compound, the AC50 in assay [3] was 23.5 µM (active). The result in assay [4] and in assay [6] was inactive.

Turning to `COC(=O)[C@H]1[C@H]2C[C@@H]3c4[nH]c5cc(OC)ccc5c4CCN3C[C@H]2C[C@@H](OC(=O)c2cc(OC)c(OC)c(OC)c2)[C@@H]1OC`, the red/green cell ratio (normalised) in assay [1] is 1.08 (inactive) and 1.2 (inactive). Further, the normalised cell number is 0.87 and 1.06 in assay [1] (setting [8]); 0.94 and 1.27 in assay [1] (setting [9]). The remaining activity in assay [2] was 124% (inactive).

With `COCCCOc1cc(C[C@@H](C[C@H](N)[C@@H](O)C[C@H](C(=O)NCC(C)(C)C(N)=O)C(C)C)C(C)C)ccc1OC`, in assay [1], the red/green cell ratio (normalised) was 0.98 (inactive). Moreover, the normalised cell number in assay [1] (setting [8]) turned out to be 0.98; in assay [1] (setting [9]) it was 0.96. The compound was classed as inactive in assay [3], in assay [4] and in assay [6].

As to `Cc1oncc1C(=O)Nc1ccc(C(F)(F)F)cc1`, the red/green cell ratio (normalised) in assay [1] is 0.74 (inactive). For the same compound, the figures for the normalised cell number in assay [1] (setting [8]) and in assay [1] (setting [9]) were 1.34 and 0.99, respectively. For the same compound, the remaining activity in assay [2] was 91.8% (inactive). Further, the compound was called inactive in assay [6] and in assay [7].

Regarding `NS(=O)(=O)c1cc2c(cc1Cl)NC(C1CC3C=CC1C3)NS2(=O)=O` (stereo unspecified), in assay [1], the red/green cell ratio (normalised) is 1.29 (inactive). Further, the normalised cell number in assay [1] (setting [8]) was 0.95; in assay [1] (setting [9]), 1.23. Besides, in assay [2], the remaining activity is 94.1% (inactive).

Take `Cc1cc2c(C(C)C)c(O)c(O)c(C=O)c2c(O)c1-c1c(C)cc2c(C(C)C)c(O)c(O)c(C=O)c2c1O`: the red/green cell ratio (normalised) in assay [1] is 0.91 (inactive). Moreover, the normalised cell number in assay [1] (setting [8]) stood at 1.04; in assay [1] (setting [9]) it was 0.95. The remaining activity in assay [2] was 103% (inactive). The AC50 is 7.42 µM (active) in assay [3]; 23.5 µM (active) in assay [4]; 18.7 µM (active) in assay [6]; 18.7 µM (active) in assay [5]; 10.5 µM (active) in assay [7].

Take `Cc1cc(C(C)(C)C)c(O)c(C)c1CC1=NCCN1`: the red/green cell ratio (normalised) in assay [1] is 0.88 (inactive). In addition, the figures for the normalised cell number in assay [1] (setting [8]) and in assay [1] (setting [9]) were 1.08 and 0.96, respectively. In assay [2], the remaining activity was 99.4% (inactive). Besides, the compound was called inactive in assay [3], in assay [4], in assay [5] and in assay [7].

Take `CN1CCN2c3ccccc3Cc3ccccc3C2C1` (stereo unspecified): the red/green cell ratio (normalised) in assay [1] was 1.03 (inactive). The normalised cell number came to 1.24 in assay [1] (setting [8]) and 1.28 in assay [1] (setting [9]). Further, the remaining activity in assay [2] was 115% (inactive). The result in assay [4], in assay [6] and in assay [5] was inactive.

As to `O=C(Nc1ccc([N+](=O)[O-])cc1Cl)c1cc(Cl)ccc1O`, the red/green cell ratio (normalised) in assay [1] was 0.66 (inactive). The figures for the normalised cell number in assay [1] (setting [8]) and in assay [1] (setting [9]) were 0.36 and 0.24, respectively. Further, the AC50 in assay [3] was 1.05 µM (active); in assay [4], 0.935 µM (active); in assay [6], 1.66 µM (active); in assay [5], 1.66 µM (active); in assay [7], 1.18 µM (active).

For the compound `CN1C(C(=O)Nc2ccccn2)=C(O)c2sccc2S1(=O)=O`, the red/green cell ratio (normalised) in assay [1] is 0.82 (inactive). Also, the normalised cell number in assay [1] (setting [8]) worked out at 1.14; in assay [1] (setting [9]), 0.93. For the same compound, the outcome in assay [3], in assay [4], in assay [6], in assay [5] and in assay [7] was inactive.

As for `NNc1nncc2ccccc12`, the red/green cell ratio (normalised) in assay [1] is 1.11 (inactive). For the same compound, the values for the normalised cell number in assay [1] (setting [8]) and in assay [1] (setting [9]) were 1.13 and 1.26, respectively. Moreover, the compound was called inactive in assay [3], in assay [4] and in assay [5].

On to `Cc1ccc(S(=O)(=O)NC(=O)NN2CC3CCCC3C2)cc1` (stereo unspecified), for which the red/green cell ratio (normalised) in assay [1] is 0.84 (inactive). Besides, the normalised cell number stood at 1.15 in assay [1] (setting [8]) and 0.96 in assay [1] (setting [9]). The outcome in assay [3], in assay [4] and in assay [7] was inactive. For the same compound, in assay [6], the AC50 is 20.9 µM (active).

Take `CN(C)c1ccc(C(=C2C=CC(=[N+](C)C)C=C2)c2ccc(N(C)C)cc2)cc1`: in assay [1], the red/green cell ratio (normalised) is 3.62 (active). Besides, the values for the normalised cell number in assay [1] (setting [8]) and in assay [1] (setting [9]) were 0.14 and 0.5, respectively. The AC50 in assay [3] is 1.48 µM (active); in assay [4], 2.96 µM (active); in assay [6], 0.235 µM (active); in assay [5] it was 0.148 µM (active); in assay [7], 1.48 µM (active).

On to `COc1ccc(CCN(C)CCCC(C#N)(c2ccc(OC)c(OC)c2)C(C)C)cc1OC` (stereo unspecified), for which the red/green cell ratio (normalised) in assay [1] was 1.29 (inactive). The normalised cell number worked out at 1.17 in assay [1] (setting [8]) and 1.52 in assay [1] (setting [9]). In addition, the outcome in assay [3], in assay [4], in assay [6], in assay [5] and in assay [7] was inactive.

As to `COc1ncnc(NS(=O)(=O)c2ccc(N)cc2)c1OC`, the red/green cell ratio (normalised) in assay [1] is 1.18 (inactive). Also, the normalised cell number in assay [1] (setting [8]) was determined as 0.5; in assay [1] (setting [9]), 0.6. Besides, the result in assay [3], in assay [4], in assay [6], in assay [5] and in assay [7] was inactive.

For the compound `O=P(O)(O)C(O)(Cc1cccnc1)P(=O)(O)O`, in assay [1], the red/green cell ratio (normalised) is 0.63 (inactive). For the same compound, the normalised cell number in assay [1] (setting [8]) came to 1.37; in assay [1] (setting [9]), 0.87. Besides, the outcome in assay [3], in assay [4], in assay [6] and in assay [7] was inactive.

On to `CCCCN(CCCC)CCC(O)c1cc2c(Cl)cc(Cl)cc2c2cc(C(F)(F)F)ccc12` (stereo unspecified), for which the red/green cell ratio (normalised) in assay [1] was 1.18 (inactive). Moreover, the results for the normalised cell number in assay [1] (setting [8]) and in assay [1] (setting [9]) were 1.03 and 1.22, respectively. Moreover, the AC50 in assay [3] was 26.3 µM (active); in assay [5] it was 20.9 µM (active); in assay [7] it was 16.6 µM (active). Besides, the compound was classed as inactive in assay [4].

`OC[C@H]1O[C@@H](O[C@@H]2[C@@H](CO)O[C@](O)(CO)[C@H]2O)[C@H](O)[C@@H](O)[C@H]1O`: the red/green cell ratio (normalised) in assay [1] is 1.2 (inactive). Moreover, the normalised cell number stood at 1.03 in assay [1] (setting [8]) and 1.23 in assay [1] (setting [9]). In addition, the compound was classed as inactive in assay [3], in assay [4], in assay [5] and in assay [7].

Consider `O=NN(CCCl)C(=O)NCCCl`, for which the red/green cell ratio (normalised) in assay [1] is 1.04 (inactive). The normalised cell number in assay [1] (setting [8]) came out at 1.15; in assay [1] (setting [9]), 1.2. The outcome in assay [3], in assay [4], in assay [6], in assay [5] and in assay [7] was inactive.

As for `CCCCCN(C)CCC(O)(P(=O)(O)O)P(=O)(O)O`, in assay [1], the red/green cell ratio (normalised) was 1.14 (inactive). Moreover, the normalised cell number worked out at 0.86 in assay [1] (setting [8]) and 0.98 in assay [1] (setting [9]). Also, the result in assay [3], in assay [4], in assay [6], in assay [5] and in assay [7] was inactive.

Regarding `Cn1cnc2c1c(=O)[nH]c(=O)n2C`, the red/green cell ratio (normalised) in assay [1] is 0.94 (inactive). Further, the normalised cell number in assay [1] (setting [8]) amounted to 0.96; in assay [1] (setting [9]) it was 0.9. The compound was classed as inactive in assay [3] and in assay [7]. In addition, the AC50 was 23.5 µM (active) in assay [4], 23.5 µM (active) in assay [6] and 10.5 µM (active) in assay [5].

As for `CNC[C@H](O)c1cccc(O)c1`, in assay [1], the red/green cell ratio (normalised) is 1.3 (inactive). The normalised cell number in assay [1] (setting [8]) is 0.85; in assay [1] (setting [9]) it was 1.11. In addition, the compound was classed as inactive in assay [3], in assay [4], in assay [6], in assay [5] and in assay [7].

As for `O=C(O)c1cn(-c2ccc(F)cc2)c2cc(N3CCNCC3)c(F)cc2c1=O`, the red/green cell ratio (normalised) in assay [1] is 0.95 (inactive) and 0.88 (inactive). Also, the normalised cell number in assay [1] (setting [8]) was 1.1 and 0.99; in assay [1] (setting [9]), 1.04 and 0.87. Besides, the compound was classed as inactive in assay [3], in assay [4], in assay [6], in assay [5] and in assay [7].
